Source: PubChem (National Center for Advancing Translational Sciences (NCATS))
PI5P4Ka inh: inhibitors of human PI5P4K alpha. max response, %. AID 652105. P48426. PI5P4Kalpha enzyme, ADP-Glo luminescence, 60 min; active compounds read low. 1.2% of 330,000 active; active means max response of -50% or lower; inconclusive means between -30% and -50%; inactive means -30% or higher; further: value at the top dose of about 77 µM
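Controls without substrate or without enzyme flank wells where PI5P4Kalpha converts substrate using 5 microM ATP (final). Incubation lasts 60 minutes at room temperature; ADP formed is read by ADP-Glo luminescence.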
PLK1 PBD inh: blocks phosphopeptide binding to human PLK1 polo-box domain | Plk1 PBD binding of FITC phosphopeptide, fluorescence polarization | Potency, µM, hits mostly inhibitors | 2.8% of 360,000 active; further: series mostly up to about 57 µM; nearly all actives have a fitted effect of over 65% in size
WRN helicase inh: WRN helicase (human) inhibition. Q14191. WRN helicase unwinding, fluorescent forked duplex, kinetic. Potency, µM (top dose mostly 114 µM), most hits filed as inhibitors. 0.46% of 360,000 active; further: nearly all actives have a fitted effect of over 55% in size
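Enzyme (20 nM final) and test compound sit together 15 min at room temperature before substrate addition. Substrate is a single-forked duplex oligonucleotide (100 nM) labelled with fluorophore and quencher, with 2 mM ATP; helicase unwinding raises red fluorescence, read kinetically.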
TCR act: activators of T cell receptors. Potency, µM (highest dose often 9.22 µM), most hits filed as activators. primary human leukocytes, anti-CD3, IL-2 HTRF, 48 h. 330,000 tested, under 10 active
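Primary human leukocytes receive a-CD3 beads and test compound and are incubated 48 hr. Secreted IL-2 is then assayed by HTRF, measuring 665nm acceptor emission after 320nm excitation of the europium donor.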
FEN1 inh: inhibitors of human flap endonuclease 1. P39748. Recombinant FEN1 flap cleavage, fluorescence, 15 min. Potency, µM (doses to about 114 µM), hits mostly inhibitors. 0.35% of 390,000 active. AID 588795; further: nearly all actives have a fitted effect of over 65% in size
Target sequence (P39748 whole entry, looked up): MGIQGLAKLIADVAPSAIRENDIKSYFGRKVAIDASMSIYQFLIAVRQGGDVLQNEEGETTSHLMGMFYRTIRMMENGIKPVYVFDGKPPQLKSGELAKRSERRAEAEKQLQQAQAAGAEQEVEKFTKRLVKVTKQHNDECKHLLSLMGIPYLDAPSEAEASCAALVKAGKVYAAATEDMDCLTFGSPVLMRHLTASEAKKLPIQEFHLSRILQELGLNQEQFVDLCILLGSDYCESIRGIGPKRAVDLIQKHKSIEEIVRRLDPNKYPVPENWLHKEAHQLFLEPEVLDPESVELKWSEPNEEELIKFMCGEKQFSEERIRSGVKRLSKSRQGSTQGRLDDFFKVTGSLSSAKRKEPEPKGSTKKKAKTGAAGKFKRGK
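Quantitative HTS format: each compound was titrated, incubated with 10 nM nuclease for 15 min at room temperature, then challenged with flap substrate at 50 nM final. Signal change over 15 min gave concentration–effect curves.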
VDR inhibitor: blocks the human vitamin D receptor; P11473; VDR-SRC2-3 peptide fluorescence polarization, 2 h; Potency, µM, usual class: inhibitors; 0.93% of 400,000 active; AID 504847
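After 23 nl compound addition and a short centrifugation, plates sat for 2 hours at ambient temperature; polarization of fluorescence then indicated loss of VDR binding to peptide SRC2-3.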
TbPYK confirm: confirmation of Trypanosoma brucei pyruvate kinase inhibitors | shares compounds with PLK1 PBD inh | recombinant TbPYK, Kinase-Glo ATP luminescence | Potency, µM (series often up to 76.9 µM), most hits filed as inhibitors | 67% of 890 active; further: nearly all actives have a fitted effect of over 70% in size
TbPYK ADP-Glo: orthogonal confirmation of Trypanosoma brucei pyruvate kinase inhibitors. shares compounds with PLK1 PBD inh. recombinant TbPYK, ADP-Glo luminescence, 60 min. Potency, µM (doses to about 76.9 µM), most hits filed as inhibitors. 62% of 890 active. AID 720584; further: nearly all actives have a fitted effect of over 75% in size
Hits are given with their value; 0 = inactive; ? = inconclusive; - = not tested or not shown; ! = a repeat was not active; [ ] = another dose, or the depositor's remark. Most compounds without a hit are left out; they make up all but 3.7% or so of the library. Unless noted, the call rests on the fitted dose curve; in most records, active means well fitted curve in the direction sought with a large enough effect; inconclusive means small, poorly fitted or top-dose-only effect, or another doubt; inactive means no such curve, though single readings can be large; an effect the other way counts as inactive or inconclusive.

SMILES	PI5P4Ka inh	PLK1 PBD inh	WRN helicase inh	TCR act	FEN1 inh	VDR inhibitor	TbPYK confirm	TbPYK ADP-Glo
Cc1nc2ccc(S(=O)(=O)NCC(=O)Nc3ccc(F)cc3F)cc2s1	-	-	-	-	0	0	-	-
O=C(/C=C/c1ccc(F)cc1)c1cc(Br)ccc1O	0	0	0	0	0	?	-	-
CCOCCCNC(=O)c1cc2c(-c3ccc(Cl)cc3)nn(C)c2s1	0	0	0	0	0	0	-	-
COc1cc(N=c2ssnc2Cl)c(OC)cc1Cl	-68	1.7µM	56µM!	0	?	16µM	4.5µM	6.3µM
Cc1nc2sccn2c(=O)c1S(=O)(=O)NCc1ccc(F)cc1	-	-	-	-	0	0	-	-
O=C(c1ccc(Cl)cc1)c1cnc(Nc2ccccc2Cl)s1	-	0	0	0	0	0	-	-
O=c1cc(C(F)(F)F)[nH]c(=S)n1-c1ccccc1	0	?	0	0	0	0	14µM	11µM
COc1ccc(C2NC(=O)c3sc(=S)n(-c4ccccc4)c3N2)cc1 (stereo unspecified)	0	?	0	0	0	79µM	7.1µM	13µM
COc1ccc(C(=O)c2ccc(OC)c(OC)c2)cc1OC	-	0	0	0	0	0	-	-
COC(=O)c1sc(-c2ccccc2)cc1NC(=O)Nc1ccc(Cl)cc1	-	-	-	-	0	0	-	-
CC1(C)Cc2c(C#N)c(SCC(=O)c3ccccc3)nc(N3CCOCC3)c2CO1	0	0	0	0	0	?	10µM	11µM
Fc1cccc(-c2nnn3c2nc(NC2CCCCC2)c2ccccc23)c1	-	-	-	-	0	0	-	-
COC(=O)c1ccc2c(=O)n(Cc3ccc(C(=O)NCCCN4CCC(C)CC4)cc3)c(=S)[nH]c2c1	0	0	0	0	0	0	17.8µM	15.8µM
O=C(CSc1ncnc2c1nnn2Cc1ccccc1)NC1CCCC1	0	0	0	0	0	0	-	-
Cc1ccc(Cl)cc1NC(=O)N1CCC(CN2CCCCCC2)CC1	-	-	-	-	0	0	-	-
N#CC1=C2SCN(Cc3ccccc3)CN2C(=O)CC1c1ccccc1F (stereo unspecified)	-77	17µM	0	0	?	50µM	1.8µM	1.6µM
Cc1ccc(/C=N/NC(=O)Cn2nc(C)c([N+](=O)[O-])c2C)o1	0	0	0	0	0	0	-	-
COc1ccccc1-n1c(=S)[nH]c2c(sc(=S)n2-c2ccccc2C)c1=O	0	27µM	0	0	0	?	5µM	14µM
CC1CCc2c(sc(Nc3nc4c(F)cccc4s3)c2C(N)=O)C1 (stereo unspecified)	?	0	0	0	0	0	8.91µM	14.1µM
CCN(CC)C(=O)c1ccc(-c2ccccc2)cc1	0	0	0	0	0	0	-	-
COc1ccc(-c2nc3ccccc3o2)cc1NC(=O)COc1ccc(C(C)(C)C)cc1	-	-	-	-	0	0	-	-
CCOc1ccccc1-n1c(=S)sc2c(=O)n(-c3ccccc3)c(=S)[nH]c21	0	0	0	0	0	0	11µM	11µM
COc1ccccc1-n1c(=S)[nH]c2c(sc(=S)n2-c2ccccc2)c1=O	0	0	0	0	0	0	32µM	18µM
CCOC(=O)c1cnc2ccc(OCC)cc2c1NCc1cccnc1	0	0	0	0	0	0	0	0
CCc1ccccc1S(=O)(=O)Cc1ccc(C(=O)NC2CCCC2)o1	0	0	0	0	0	0	-	-
O=C(N/N=C/c1ccccc1)c1[nH]ncc1Br	0	0	0	0	0	0	0	0
OCc1ccccc1-c1nc(NCc2ccccc2)nc2ccsc12	?	?	0	-	-	-	?	?
CCN1CCC2(CC1)N=C(c1ccc(F)cc1)C(=S)N2C(=O)c1ccc(C(C)(C)C)cc1	0	9.5µM	0	0	0	79µM	13µM	18µM
NC(=O)Cn1c(=O)n(Cc2ccco2)c(=O)c2c3c(sc21)CCCCC3	-	?	?	0	0	89µM	?	?
O=C(CCCc1nc2ccccc2s1)Nc1ccccc1	0	0	0	0	0	0	-	-
